# Results from PubChem BioAssay (NCATS).
# Inconclusive results are not listed. Entries that show only a call come without a potency. Activity calls are given as the source filed them. Calls follow the shape of the dose curve; as a rule, active = well fitted cell-killing curve with a large enough effect; inconclusive = small, poorly fitted or top-dose-only effect; inactive = flat fitted curve, though single readings scatter.
# Assay: NCATS anti-infectives library activity on HEK293 viability as a counter-qHTS vs the C. elegans viability qHTS (AID 1745854)
# Settings: HEK293 viability counter-screen; series mostly up to 41.8 µM
# Text: Assay Development and Screening Technology Laboratory (ADST)
# National Center for Advancing Translational Sciences (NCATS), Rockville, MD
# National Institute of Health (NIH), Bethesda, Maryland
# Caenorhabditis elegans has helped elucidate the evolutionarily conserved genetics underlying pathways and cellular processes implicated in human disease and may be ideally positioned to reveal novel pharmacological properties of exiting drugs. The organism's short life cycle and microscopic size is applicable to the technical requirements of high-throughput screening. Here a quantitative high-throughput screening (qHTS)-based forward chemical biology platform has been developed using C. elegans. 384-well microtiter plate laser scanning cytometry was used in the rapid detection and quantification of the fluorescent protein-encoded phenotype to score worm viability. In a proof-of-concept study, the pharmacological qHTS profile obtained from a library of 643 anti-infective compounds.
# 1. Inglese, J., Auld, D. S., Jadhav, A., Johnson, R. L., Simeonov, A., Yasgar, A., Zheng, W., and Austin, C. P. (2006) Quantitative high-throughput screening: A titration-based approach that efficiently identifies biological activities in large chemical libraries, P Natl Acad Sci USA 103, 11473-11478.
# 2. Auld, D. S., Johnson, R. L., Zhang, Y. Q., Veith, H., Jadhav, A., Yasgar, A., Simeonov, A., Zheng, W., Martinez, E. D., Westwick, J. K., Austin, C. P., and Inglese, J. (2006) Fluorescent protein-based cellular assays analyzed by laser-scanning microplate cytometry in 1536-well plate format, Method Enzymol 414, 566-589.
# 3. Zuck, P., Lao, Z., Skwish, S., Glickman, J. F., Yang, K., Burbaum, J., and Inglese, J. (1999) Ligand-receptor binding measured by laser-scanning imaging, Proc Natl Acad Sci U S A 96, 11122-11127.
# PROTOCOL TABLE (as described by Inglese J, Shamu CE and Guy RK. 2007)
# SEQUENCE No. (e.g., 1, 2, 3, etc.); […] (e.g., C. elegans, Compounds, Incubation, Read, etc.); VALUE and DESCRIPTION.
# 1. Compounds. Library compounds and digitonin control added at 25 nL per well to 7 assay ready 1536-well Greiner white/solid bottom high base, TC plates and two DMSO control plates, transferred by Echo acoustic dispenser.
# 2. Cells. Seed 1500 HEK293 per well in 6 uL into assay ready Greiner 1536-well plates.
# 3. Incubation. Incubate plated cells with compounds at 37C in 5% CO2, 95% RH for 24 hr.
# 4. Reagent. Add 4 uL of CellTiter-Glo reagent from Promega per well of Greiner 1536-well plates with BioRAPTR FRD.
# 5. Incubation. Incubate treated cells at room temperature for 10 min., protect from light.
# 6. Detector. CellTiter-Glo luminescence measured using CCD-based camera (Viewlux) with settings as follows: Exposure, 1 sec; Gain, High; Speed, Slow; Binning, 2X.
# NOTES (numbers refer to Sequence numbers above; values are from representative experiments)
# 1. NIH Anti-Infectives library pre-dispensed into 7 assay ready 1536-well Greiner white/solid bottom high base, TC plates with Echo 555 acoustic dispenser. Most compounds dispensed at 10 mM high concentration and plated in 7-pt 1:5 inter-plate titration at 25 nl / well for a final assay concentration range of 41.7 uM - 2.7 nM. Two 1536-well Greiner assay plates of DMSO plated as screening controls to be read at the beginning and the end of the screen. Controls included DMSO vehicle control added at 25 nl/well to each well of column 1 and […] (83.3 uM final assay concentration), and Digitonin titrated 1:2 at 25 nl/ well to column 4 in duplicate for a final assay concentration range of 83.3 uM - 2.5 nM.
# 2. HEK293 cells grown for 48 hr in one T175 culture flask in DMEM high glucose media supplemented with 10% FBS and 1% Pen/Strep antibiotic. Cells trypsinized and diluted in 10 ml supplemented media, strained through 40 µm cell strainer, and diluted to a total volume of 40 ml with supplemented media. […]
# Potency is read from the fitted curve at half-maximal effect.
row,Structure (SMILES),Potency
1,O=C1c2c(O)ccc(O)c2C(=O)c2c(NCCNCCO)ccc(NCCNCCO)c21,12.6 µM (active)
2,O=c1[nH]cc(F)c(=O)[nH]1,inactive
3,Nc1ccn([C@H]2CC[C@@H](CO)O2)c(=O)n1,inactive
4,CN(C)CCCN1c2ccccc2CCc2ccc(Cl)cc21,inactive
5,OCCN(CCO)c1nc(N2CCCCC2)c2nc(N(CCO)CCO)nc(N3CCCCC3)c2n1,inactive
6,CC(=O)OCC(CCn1cnc2cnc(N)nc21)COC(C)=O,inactive
7,CC(C)Cc1ccc(C(C)C(=O)O)cc1 (stereo unspecified),inactive
8,NC12CC3CC(CC(C3)C1)C2,inactive
9,C[C@H]1c2cccc(O)c2C(O)=C2C(=O)[C@]3(O)C(O)=C(C(N)=O)C(=O)[C@@H](N(C)C)[C@@H]3[C@@H](O)[C@@H]21,inactive
10,CC1(C)O[C@H]2CC(=O)OC[C@]23[C@H]2CC[C@@]4(C)[C@H](c5ccoc5)OC(=O)[C@H]5O[C@]54[C@]2(C)C(=O)C[C@@H]13,inactive
11,CC(C)(C)C(=O)Oc1ccc(S(=O)(=O)Nc2ccccc2C(=O)NCC(=O)O)cc1,inactive
12,NC(=O)NO,inactive
13,NS(=O)(=O)c1cc2c(cc1Cl)NCNS2(=O)=O,inactive
14,Cc1cn([C@H]2C=C[C@@H](CO)O2)c(=O)[nH]c1=O,inactive
15,Cc1cn([C@H]2C[C@H](N=[N+]=[N-])[C@@H](CO)O2)c(=O)[nH]c1=O,inactive
16,O=C(CCCN1CCC(O)(c2ccc(Cl)cc2)CC1)c1ccc(F)cc1,inactive
17,CC(C)(Oc1ccc(C2CC2(Cl)Cl)cc1)C(=O)O (stereo unspecified),inactive
18,COc1cc2nc(N3CCN(C(=O)C4COc5ccccc5O4)CC3)nc(N)c2cc1OC (stereo unspecified),inactive
19,COc1ccccc1OCC(O)CN1CCN(CC(=O)Nc2c(C)cccc2C)CC1 (stereo unspecified),inactive
20,Nc1nc2c(ncn2COC(CO)CO)c(=O)[nH]1,inactive
21,COc1ccc(C2CNC(=O)C2)cc1OC1CCCC1 (stereo unspecified),inactive
